Experimental data from the supplement of paper PMC8699584.
Where “and” joins values, the source holds several entries; their conditions need not be identical. Identical values can stand only once. ± gives the standard deviation of the averaged measurements.

Test system: Molm13
Experiment: cell viability relative to DMSO control (bortezomib = 0%); higher = less growth inhibition
Details: 10 nM; 72 h
In short: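 Acute myeloid leukemia cells were plated at 1000 cells per well in 50 µL onto a 679-compound library of approved and investigational agents in 384-well plates and exposed to a single 10 nM dose for 72 h, in duplicate. Cell viability was measured by CellTiter-Glo luminescence on an EnVision reader. Readings were scaled to percentages by per-plate linear regression, with DMSO-treated cells set at 100% and positive-control-treated cells at 0%.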

Row | SMILES | cell viability
1 | O=[N+]([O-])c1ccc(-c2nc(-c3ccc(F)cc3)c(-c3ccncc3)[nH]2)cc1 | 99.9 ± 5.5%
2 | O=C1NC(=O)/C(=C/c2ccc3c(c2)OCO3)S1 | 96 ± 3%
3 | N#CC[C@H](C1CCCC1)n1cc(-c2ncnc3[nH]ccc23)cn1 | 87.6 ± 8.3%
4 | Nc1ncnc2c1c(-c1cccc(OCc3ccccc3)c1)cn2C1CC(CN2CCCC2)C1 (stereo not given) | 103 ± 13%
5 | CNC(=O)c1cc(Oc2ccc(NC(=O)c3cccc(C(F)(F)F)c3)cc2)ccn1 | 96.3 ± 16%
6 | COc1ccc(S(=O)(=O)N(C(C)=O)c2ccccc2/C=C/c2cc[n+]([O-])cc2)cc1 | 98.3 ± 18%
7 | CCOc1cc2ncc(C#N)c(Nc3ccc(F)c(Cl)c3)c2cc1NC(=O)/C=C/CN(C)C [Pelitinib (EKB-569)] | 104 ± 12%
8 | Cc1ccc(S(=O)(=O)NC(=O)NN2CC3CCCC3C2)cc1 (stereo not given) [Gliclazide] | 98.5 ± 5.5%
9 | C[C@@H]1CN(C(=O)c2ccc(NC(=O)c3cc(O[C@H](C)c4c(Cl)ccc(F)c4Cl)c(N)nn3)cc2)C[C@H](C)N1 [Ensartinib] | 127 ± 20%
10 | O=c1[nH]c(C2CCCN2)nc2c1oc1ccc(Cl)cc12 (stereo not given) | 96.9 ± 13%
11 | CN1CCN(CCOc2cc(OC3CCOCC3)c3c(Nc4c(Cl)ccc5c4OCO5)ncnc3c2)CC1 [Saracatinib (AZD0530)] | 98.2 ± 3.5%
12 | CC(=O)CC(c1ccccc1)c1c(O)c2ccccc2oc1=O (stereo not given) [Warfarin sodium] | 105 ± 6.5%
13 | CC(=O)/C(C)=N/O [2,3-Butanedione 2-Monoxime] | 79.4 ± 21%
14 | Cc1cc(Nc2cc(CN3CCOCC3)c3nc(C)c(Cc4ccc(Cl)cc4F)n3n2)n[nH]1 | 82.5 ± 8.9%
15 | Cn1c(=O)n(-c2ccc(C(C)(C)C#N)cc2)c2c3cc(-c4cnc5ccccc5c4)ccc3ncc21 | 107 ± 2.7%
16 | FC(F)c1nc2ccccc2n1-c1nc(N2CCOCC2)nc(N2CCOCC2)n1 | 117 ± 11%
17 | CCNc1nc(Nc2cc(F)c(C(=O)N3CCOCC3)cc2OC)ncc1C(F)(F)F | 105.79 ± 0.065%
18 | O=C1NC(=O)C(c2c[nH]c3ccccc23)=C1c1c[nH]c2ccccc12 [Bisindolylmaleimide IV] | 105 ± 5.2%
19 | O=c1c(-c2ccc(O)cc2)coc2cc(O)cc(O)c12 [Genistein] | 104 ± 4.5%
20 | Cc1ncc(-c2ccnc(Nc3ccc(S(C)(=O)=O)cc3)n2)n1C(C)C | 102 ± 14%

Row | SMILES | cell viability
21 | Cn1cnc2c(NCc3ccccc3)nc(NCCO)nc21 [Olomoucine] | 106 ± 16%
22 | CNCc1ccc(-c2cc(-c3nc(-c4ccc(S(=O)(=O)C(C)C)cc4)cnc3N)on2)cc1 | 106 ± 1.8%
23 | COc1cc2ncnc(Oc3cccc(NC(=O)Nc4cc(C(C)(C)C(F)(F)F)on4)c3)c2cc1OC | 115 ± 3.7%
24 | C[C@H](Nc1ncnc2nc[nH]c12)c1cc2cccc(Cl)c2c(=O)n1-c1ccccc1 [Duvelisib (IPI-145, INK1197)] | 111 ± 14%
25 | c1ccc2c(-c3cnn4cc(-c5ccc(N6CCNCC6)cc5)cnc34)ccnc2c1 | 98 ± 20%
26 | CN1CCN(c2ccc(C(=O)Nc3cc(-c4cccc(NS(=O)(=O)c5ccccc5)c4)[nH]n3)cc2)CC1 | 61.4 ± 18%
27 | Cn1cnc(N)c2ncnc1-2 [3-Methyladenine] | 119 ± 7.3%
28 | Cc1cc(C(C)Nc2ccccc2)c2nc(N3CCOCC3)cc(=O)n2c1 (stereo not given) | 106 ± 18%
29 | COc1ccc(Cl)cc1NC(=O)Nc1cc(C)nc2ccccc12 | 129 ± 23%
30 | CS(=O)(=O)c1ccc(-c2cnc(N)c(C(=O)Nc3ccccc3)n2)cc1 | 83.9 ± 3.9%
31 | CC(C)n1cnc2c(NCc3ccccc3)nc(NCCCO)nc21 [Bohemine] | 95.3 ± 4.3%
32 | COc1ccc(CNc2nc(N(CCO)CCO)nc3c2ncn3C(C)C)cc1 | 102 ± 7%
33 | C[C@@H](N)[C@H]1CC[C@H](C(=O)Nc2ccncc2)CC1 | 93.8% and 107%
34 | O=C1Cc2c([nH]c3ccc(Br)cc23)-c2ccccc2N1 [Kenpaullone] | 88 ± 2.5%
35 | CCN(CC)CCNC(=O)c1c(C)[nH]c(/C=C2\C(=O)Nc3ccc(F)cc32)c1C [Sunitinib Malate] | 83.1 ± 1.1%
36 | CN1CCN(CCCNc2ncc(Cl)c(-c3cc4c(C(=O)NC5CC5)cccc4s3)n2)CC1 | 110 ± 3.6%
37 | CC(C)[C@H](CO)Nc1nc(Nc2cccc(Cl)c2)c2ncn(C(C)C)c2n1 [Purvalanol A] | 102 ± 7.3%
38 | CC(=O)c1c(C)c2cnc(Nc3ccc(N4CCNCC4)cn3)nc2n(C2CCCC2)c1=O [Palbociclib] | 90.4 ± 13%
39 | CCN1CCN(Cc2ccc(Nc3ncc(F)c(-c4cc(F)c5nc(C)n(C(C)C)c5c4)n3)nc2)CC1 | 105% and 98.2%
40 | O=C(O)CN1C(=O)c2c(I)c(I)c(I)c(I)c2C1=O | 126 ± 38%
